Screening data (PubChem BioAssay)
An excerpt weighted towards active compounds, which were near 2.4% of everything screened.
Pf Dd2 inh: P. falciparum Dd2 growth inhibition; activity change, % at 10 µM; SYBR Green, 72 h; stronger effect = lower value; hit rate 2.3% among 94,000; AID 1159554; in the data active = activity change below about -80%
C diff HTS: blocks growth of Clostridium difficile. Clostridium difficile clinical isolate growth, OD600, 24 h; stronger effect = lower value. growth activity, negative = inhibition, % at 16 µg/mL (by protocol). hit rate 0.25% among 86,000;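 active = mean growth activity at or below -80% and every replicate also at or below -80%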
Of the large screens only hits and unclear results are named; the others gave an inactive call; ! = not confirmed by another sample.

CCCN(C)C[C@@H]1OCCCC[C@H](C)Oc2ccc(NC(=O)Nc3ccc(C(F)(F)F)cc3)cc2C(=O)N([C@H](C)CO)C[C@@H]1C	none
C[C@H](CO)N1C[C@H](C)[C@@H](CN(C)Cc2ccc(C(=O)Nc3ccccc3N)cc2)Oc2c(NS(=O)(=O)c3cn(C)cn3)cccc2C1=O	none
C[C@@H]1CN([C@@H](C)CO)C(=O)c2c(c3ccccc3n2C)-c2ccccc2CO[C@H]1CN(C)C(=O)Nc1ccc(-c2ccccc2)cc1	Pf Dd2 inh -91
C[C@H]1CN([C@@H](C)CO)C(=O)c2cccc(NC(=O)CCCCCC(=O)Nc3ccccc3N)c2O[C@H]1CN(C)Cc1ccc(C(F)(F)F)cc1	Pf Dd2 inh -85.4
C[C@@H]1CN([C@H](C)CO)C(=O)c2c(c3ccccc3n2C)-c2ccccc2CO[C@@H]1CN(C)C(=O)Nc1cccc(F)c1	none (no result: C diff HTS)
C[C@H](CO)N1C[C@H](C)[C@@H](CN(C)C(=O)Nc2ccc(C(F)(F)F)cc2)Oc2ccc(NC(=O)Nc3cccc4ccccc34)cc2C1=O	none
COc1ccc(NC(=O)N(C)C[C@@H]2Oc3ccc(NC(=O)Nc4ccc(F)cc4)cc3CC(=O)N([C@@H](C)CO)C[C@@H]2C)cc1	none
OC[C@H]1[C@@H](c2ccc(C#Cc3ccccc3)cc2)[C@@H]2CN(CC3CCOCC3)CCCCN12	none
C[C@@H]1CCCCO[C@@H](CN(C)C(=O)Nc2cccc3ccccc23)[C@H](C)CN([C@H](C)CO)C(=O)c2cc(NC(=O)Nc3ccc4c(c3)OCO4)ccc2O1	Pf Dd2 inh -89.6
C[C@H]1CN([C@@H](C)CO)C(=O)Cc2cc(NS(=O)(=O)c3ccc(Cl)cc3)ccc2O[C@H]1CN(C)S(=O)(=O)c1ccc(Cl)cc1	none
C[C@@H]1CN([C@@H](C)CO)C(=O)c2cc(NC(=O)Nc3cccc4ccccc34)ccc2O[C@@H](C)CCCCO[C@H]1CN(C)C(=O)Nc1cccc2ccccc12	none (no result: C diff HTS)
COc1ccc(NC(=O)N2CCC3(CC2)CN(CC2CC2)[C@H](CO)c2c3c3ccc(OC)cc3n2C)cc1	Pf Dd2 inh -85
C[C@@H]1CN([C@@H](C)CO)S(=O)(=O)c2ccc(C#C[C@@H](C)O)cc2O[C@@H]1CN(C)C(=O)C1CCC1	none
C[C@@H]1CN([C@@H](C)CO)C(=O)Cc2cc(NS(=O)(=O)c3ccc(Cl)cc3)ccc2O[C@H]1CN(C)S(=O)(=O)c1ccc(Cl)cc1	Pf Dd2 inh -85
O=C(c1ccc(F)cc1)N1CC(=O)N2[C@@H](CO)[C@@H](c3ccc(C#CC4CCCC4)cc3)[C@@H]2C1	none
C[C@@H]1CN([C@@H](C)CO)C(=O)c2cccc(NS(=O)(=O)c3ccccc3)c2O[C@H]1CN(C)Cc1ccc(-c2ccccc2)cc1	Pf Dd2 inh -84 (no result: C diff HTS)
COc1ccc(CN(C)C[C@@H]2OCCCC[C@@H](C)Oc3ccc(NC(=O)Nc4cccc5ccccc45)cc3C(=O)N([C@H](C)CO)C[C@@H]2C)cc1	none
COc1ccc2c3c([nH]c2c1)[C@H](CO)NCC31CCN(C(=O)c2ccccc2)CC1	Pf Dd2 inh -84.1
c1cncc(CN2C[C@@H]3N[C@H](C2)C3c2ccc(-c3cccnc3)cc2)c1 (some centres not stated)	none
Cc1cccc(-c2ccc(C3[C@@H]4CN(C(=O)Nc5ccc(F)cc5)C[C@H]3N4)cc2)c1 (some centres not stated)	C diff HTS -91!
O=C(Nc1ccc(F)cc1)N1CCCCN2[C@H](CO)[C@H](c3ccc(C#Cc4ccccc4)cc3)[C@@H]2C1	Pf Dd2 inh -82.6
CN(C)C(=O)C[C@H]1CC[C@H]2[C@@H](COc3ccc(NC(=O)C4CC4)cc3C(=O)N2C)O1	none
O=C(c1ccc2c(c1)OCO2)N1CC2(C1)[C@@H](c1ccccc1)[C@@H](CO)N2C(=O)C1CCC1	none
C[C@@H]1CN([C@@H](C)CO)S(=O)(=O)c2ccc(-c3ccccc3)cc2O[C@H]1CN(C)C(=O)Cc1ccccc1	none
CCCNC(=O)N(C)C[C@@H]1Oc2ncc(C3=CCCCC3)cc2C(=O)N([C@@H](C)CO)C[C@@H]1C	none
COc1ccc(S(=O)(=O)Nc2cccc3c2O[C@H](CN(C)Cc2ccc(-c4ccccc4)cc2)[C@H](C)CN([C@@H](C)CO)C3=O)cc1	none
C[C@@H]1CN([C@H](C)CO)C(=O)Cc2cc(NC(=O)Nc3ccc(F)cc3)ccc2O[C@H]1CN(C)CC1CC1	none
COc1ccc(CN(C)C[C@H]2OCCCC[C@@H](C)Oc3ccc(NC(=O)Nc4cccc5ccccc45)cc3C(=O)N([C@H](C)CO)C[C@H]2C)cc1	Pf Dd2 inh -86.7
COc1ccc2c3c([nH]c2c1)[C@H](CO)N(C(=O)Nc1ccc(F)cc1)CC31CCN(C(=O)Nc2ccc3c(c2)OCO3)CC1	Pf Dd2 inh -86
Cc1ccc(S(=O)(=O)N(C)C[C@@H]2OCCCC[C@@H](C)Oc3ccc(NC(=O)Nc4ccccc4)cc3C(=O)N([C@@H](C)CO)C[C@H]2C)cc1	none
C[C@H](CO)N1C[C@H](C)[C@H](CN(C)C(=O)Nc2ccc3c(c2)OCO3)OCCCC[C@H](C)Oc2ccc(NC(=O)Nc3cccc4ccccc34)cc2C1=O	none
COc1ccc(NC(=O)Nc2ccc3c(c2)CC(=O)N([C@H](C)CO)C[C@H](C)[C@@H](CN(C)CC2CCCCC2)O3)cc1	Pf Dd2 inh -86
